SW480 rereplic = DNA re-replication induction in SW480 cells; SW480 DNA re-replication, Hoechst DNA content imaging, 48 h; Potency, µM (titrated, usually from 46.1 µM), hits mostly activators; 340,000 compounds, 1.8% hits; AID 624297; note: nearly all actives have a fitted effect of over 55% in size
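Hoechst fluorescence of nuclei (405 nm excitation, 500-530 nm emission) measured by plate-scanning imager after 48 hr compound exposure at 37 C; re-replication scored as increased number of nuclei with elevated intensity.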
HT1080NT lethal = kills 2HG-producing HT-1080-NT fibrosarcoma cells; HT-1080-NT fibrosarcoma viability, CellTiter-Glo ATP luminescence, 48 h; Potency, µM (series often up to 46.1 µM), actives largely listed as cytotoxic; 360,000 compounds, 1.6% hits; AID 686970;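 note: NT is the 2HG producing partner of a matched IDH1 knockdown line; nearly all actives have a fitted effect of over 55% in size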
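Luminescent CellTiter-Glo readout after 48 hours of compound exposure at 37 degrees C defined viability of HT-1080-NT cells. Activity was normalized to DMSO wells and cell-free media wells; concentration-response curves were fitted and assigned curve classes.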
KB-3-1 tox = kills parental KB-3-1 adenocarcinoma cells. Potency, µM (titrated, usually from 46.1 µM), actives largely listed as cytotoxic. 400,000 compounds, 1.4% hits. AID 1347075. KB-3-1 viability, CellTiter-Glo ATP luminescence, 72 h; note: nearly all actives have a fitted effect of over 60% in size
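Multi-concentration cytotoxicity screen in KB-3-1 cells grown in DMEM lacking phenol red with 10% FBS. After 72 h at 37 °C with compound, ATP-dependent luminescence was recorded.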
MCF10A rerep = inducers of DNA re-replication in MCF 10A breast cells. MCF 10A DNA re-replication, Hoechst nuclear intensity, 48 h. Potency, µM (titrated, usually from 46.1 µM), actives largely listed as activators. 350,000 compounds, 2.9% hits. AID 624296; note: nearly all actives have a fitted effect of over 50% in size
KB-V1 cytotox = kills drug-selected multidrug resistant KB-V1 cells; KB-V1 MDR cells viability, CellTiter-Glo, 72 h; 400,000 compounds, 3.4% hits; Potency, µM (series often up to 46.1 µM), most hits filed as cytotoxic; AID 1347076; note: nearly all actives have a fitted effect of over 60% in size
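Following 72 h at 37 degrees C with compound, KB-V1 cell viability was read by CellTiter-Glo luminescence, medium being phenol-red-free DMEM plus 10% FBS; concentration-response parameters came from normalized, curve-fitted qHTS data.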
HT1080 IDH1KD tx = HT-1080 IDH1 knockdown cell toxicity (counter line). Potency, µM (titrated, usually from 46.1 µM), most hits filed as cytotoxic. AID 686971. 360,000 compounds, 2% hits. HT-1080 IDH1 knockdown viability, ATP luminescence, 48 h
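% activity derives from luminescence (CellTiter-Glo), normalised to DMSO and no-cell wells. HT-1080-IDH1KD cells, 750/well, had 48 h compound exposure at 37 °C.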
A number is an active result; i = inactive; ? = inconclusive; nt = no result shown; ! = a repeat was not active. In the library only some 7.9% were active in any assay of this set; here they are far more common. Calls come from the whole dose curve; as a rule, active = well fitted curve in the direction sought with a large enough effect; inconclusive = small, poorly fitted or top-dose-only effect, or another doubt; inactive = no such curve, though single readings can be large; an effect the other way counts as inactive or inconclusive.

SMILES	SW480 rereplic	HT1080NT lethal	KB-3-1 tox	MCF10A rerep	KB-V1 cytotox	HT1080 IDH1KD tx
Cc1ccc2oc(C(Cl)(Cl)Cl)cc(=O)c2c1	i	10µM	i	i	i	?
Clc1ccc(/C=N/Nc2nnc(Cl)c3ccccc23)cc1	i	i	i	i	i	i
CCn1c(Cn2nnc(-c3ccccc3)n2)nnc1SCc1ccc(Cl)c(Cl)c1	i	?	?	?	23µM	?
CN(C)c1ccc(CNC(=O)C2CCN(Cc3cc4ccccc4n3Cc3ccccc3)CC2)cc1	nt	nt	i	nt	i	nt
O=C(NCc1nnc(SCC(=O)N2CCCc3ccccc32)n1-c1ccccc1)c1cccc2ccccc12	i	i	?	i	16µM	i
CC(C)N1CC(O)=C(c2nc3ccccc3[nH]2)C1=N	i	i	i	i	i	i
CCCC(=O)Nc1nc2ccc(OC)cc2s1	i	i	i	i	i	i
O=C(CCC(C(=O)c1ccccc1)c1ccccc1)c1ccccc1 (centres undefined)	nt	i	i	nt	?	i
CCOC(=O)c1c(NC(=O)c2cc3ccccc3c(=O)o2)sc2c1CCC(C(C)(C)C)C2 (centres undefined)	nt	nt	i	nt	i	nt
COc1ccc(-c2ccc(C(=O)Nc3cc(OC)c(OC)c(OC)c3)c3occc23)c(C)c1	nt	i	?	nt	6.5µM	?
O=C(CN(Cc1ccccc1Cl)C(=O)c1ccc(CN2CCOCC2)o1)NCc1ccccc1	i	i	i	i	11.6µM	i
CN=C(N)NC(=O)Nc1c(C)cccc1C	16µM	i	i	i	i	i
CCn1c(SCC(O)c2ccccc2)nnc1-c1ccccc1 (centres undefined)	i	i	i	i	i	i
Cc1ccc(N(CC(=O)Nc2cc(Cl)ccc2Oc2ccccc2)S(C)(=O)=O)c(C)c1	i	i	?	?	?	i
CCN(c1ccccc1)S(=O)(=O)c1ccc(C(=O)Nc2nnc(C3CC3)o2)cc1	?	?	?	i	7.3µM	?
COc1ccc(OC)c(-n2nnnc2SCC(=O)NCCc2ccccc2)c1	7.3µM	i	i	5.8µM	?	i
O=C(Nc1ccc(Cl)c(S(=O)(=O)N2CCCCC2)c1)c1ccncc1	i	?	i	i	?	i
O=C(Nc1nccs1)c1nc(-c2ccccc2)n(-c2ccccc2)n1	i	i	i	i	i	i
COc1ccc(C2=CC(c3cccc(C)c3)n3nnnc3N2)cc1 (centres undefined)	nt	nt	i	nt	i	nt
Cc1cc2oc(=O)cc(C)c2cc1NC(=O)CCl	?	?	?	i	i	?
COc1ccc(Sc2ccc(-c3nc4cnccn4c3NC3CCCCC3)cc2OC)cc1	18µM	i	?	3.3µM	?	i
Cc1nc2ccccc2c(=O)n1/N=C/c1cn[nH]c1-c1ccccc1	i	i	?	i	i	i
CCOC(=O)[C@]12CCCC=C1N(CCC1=CCCCC1)C(=O)[C@H](CC(=O)NCC13CC4CC(CC(C4)C1)C3)C2	nt	?	?	nt	18µM	?
Cc1ccc(NC(=S)c2nc3ccccc3[nH]2)cc1	i	i	?	?	23µM	i
Nc1nc(=S)c2[nH]cnc2[nH]1	i	2.3µM	1µM	?	0.73µM	1.3µM
SMILES	SW480 rereplic	HT1080NT lethal	KB-3-1 tox	MCF10A rerep	KB-V1 cytotox	HT1080 IDH1KD tx
CCOc1ccc(-c2cc(C(=O)N3CCN(c4cccc(C(F)(F)F)c4)CC3)c3ccccc3n2)cc1	nt	nt	5.8µM	nt	?	nt
O=[N+]([O-])c1ccc(N=Nc2c(Cl)cc(O)cc2Cl)cc1	?	6.51µM	18.4µM	?	i	8.2µM
CCNc1nc(N2CCCC2)nc(N2CCCC2)n1	i	i	i	i	i	i
CCOC(=O)CSc1nc2ccccc2c(=O)n1CCc1ccc(OC)c(OC)c1	nt	nt	i	nt	i	nt
COC1=CC(=O)OC(c2ccc(C#N)cc2)C1 (centres undefined)	nt	i	i	nt	i	i
C[C@@H]1CC2[C@@H]3CC[C@H]4CC(=O)CC[C@]4(C)C3=CC[C@]2(C)[C@@]1(O)C(=O)CO (some centres undefined)	i	i	i	i	i	i
COc1ccc(C(=O)CCC(=O)Nc2ccc(F)cc2F)cc1	nt	nt	i	nt	i	nt
Clc1ccc(CN2CCN(c3ncnc4scc(-c5cccs5)c34)CC2)cc1	i	i	?	?	13µM	i
O=C(Nc1ccc(F)cc1)c1ccc(-n2cncn2)c([N+](=O)[O-])c1	i	i	?	i	12µM	i
O=C(CCl)N(CCc1ccccc1)CCc1ccccc1	4.1µM	?	?	23µM	?	?
NC1=C([N+](=O)[O-])C(c2ccc3c(c2)OCO3)C2=C(CCCC2=O)O1 (centres undefined)	?	i	?	i	i	i
C=CCNc1sc(C(=O)c2ccc(C)cc2)c(N)c1C#N	i	i	i	?	i	i
CN1/C(=C/C(=O)C2CC2)C(C)(C)c2ccccc21	i	i	i	i	i	i
COC(=O)c1ccc(C)c(NC(=S)NCc2ccc(Cl)cc2)c1	i	i	i	i	23µM	i
CC1=C(C(=O)OCc2ccccc2)N2C(=O)[C@@H](NC(=O)OCc3ccccc3)[C@H]2SC1	nt	nt	i	nt	?	nt
CC(C)(C)n1nnnc1C(c1cccs1)N(Cc1ccc(Cl)cc1)CC1CCCO1 (centres undefined)	i	i	23.1µM	?	i	?
CCc1nc(N)nc(N)c1-c1ccc(Cl)c(N=[N+]=[N-])c1	i	?	12µM!	?	16µM	2.9µM
N=c1n(CCN2CCCC2)c2ccccc2n1CC(O)c1ccc(Cl)c(Cl)c1 (centres undefined)	?	?	i	23.1µM	i	?
O=C(c1cc2ccccc2oc1=O)N(Cc1ccco1)CC1CCCO1 (centres undefined)	i	i	i	i	12µM	i
O=Cc1ccc2ccc3cccnc3c2n1	20.6µM	?	i	?	i	?
N#CC(C#N)=C1C=CC=CN1/C(=C\c1ccco1)C(=O)c1ccc(Cl)cc1	2.6µM	?	i	1.6µM	i	?
O=C(Cn1cncn1)NCc1cccc(C(F)(F)F)c1	i	i	i	0.651µM	i	i
COc1cccc(/C=N/NC(=O)CSc2ccccc2C)c1O	?	?	?	?	6.5µM	26µM
